Data from PubChem BioAssay AID1626 (SRMLSC, 2009).
The whole screen tested about 220,000 compounds, of which about 2,000 (0.91%) were called active. About 2% were inconclusive and are not listed. Not all results are given here. Measured potencies and affinities stand elsewhere. Unmarked numbers belong to inactive results. No stated cut-off is given here; in the data, inconclusive means inhibition above about 80% without an active follow-up result; inactive means below that; test concentration not stated here.

test: M. tuberculosis H37Rv growth inhibitors, H37Rv strain (AID 1626); details: stronger effect = higher value, concentration not given here;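 further: bacteria incubated seven days before Alamar blue readout; 0% = bacteria only wells and 100% = bacteria with antibiotic wells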

In order of falling inhibition:
1. N#CC1=C(N)NC(SCC(=O)c2ccc(Br)cc2)=C(C#N)C12CCCCC2  79.4%
2. Clc1ccc(Nc2ncn[nH]2)cc1  77.2%
3. Cc1ccccc1-c1ncc(CN2CCC(CO)(CCCc3ccccc3)CC2)cn1  69.6%
4. CCOC(=O)c1ccc(-n2c(CN3CCOCC3)nc3ccc([N+](=O)[O-])cc3c2=O)cc1  69.4%
5. O=C(OCC#CCSc1nnc(-c2cccc3ccccc23)o1)c1ccco1  64.9%
6. CCOC(=O)c1ccc(-n2c(CN3CCN(CC)CC3)nc3ccc([N+](=O)[O-])cc3c2=O)cc1  64.1%
7. CN(Cc1ccc(Cl)cc1)C(=O)CCl  63%
8. COc1ccc(NC(=S)N(Cc2ccc(Cl)cc2)Cc2ccc(C(=O)O)cc2)cc1Cl  61%
9. O=C(Oc1ccc2ccccc2c1)c1ccco1  53.4%
10. Cc1ccc(NC2=NCC(Cc3ccc(Br)cc3)S2)cc1 (stereo not drawn)  44.8%
11. O=C(Nc1nnc(C2CC2)s1)c1cc(-c2ccccc2)nn1-c1ccccc1  43.6%
12. CC(C)(C)NC(=O)COC(=O)c1cc(F)c(F)cc1Cl  38.6%
13. CCCCOc1cccc(-c2nnc(N)s2)c1  37.6%
14. CCOC(=O)c1cccc(NC(=O)/C=C/c2ccc([N+](=O)[O-])cc2)c1  22.2%
15. N#CC1=C(N)NC(SCC(=O)c2ccc(Cl)cc2)=C(C#N)C12CCCC2  21.4%
16. CCOC(=O)c1cnc2ccc(OC)cc2c1NCc1ccccc1  20.8%
17. CCSc1nnc(-c2ccc(C)cc2)c2ccccc12  18.7%
18. COc1ccc(CN(C)C(=O)CCl)cc1  17.4%
19. CCc1ccc(NS(=O)(=O)c2ccc(OC)c(C)c2)cc1  16.8%
20. O=C(CN1CCN(c2ccccc2Cl)CC1)NC1CCCc2ccccc21 (stereo not drawn)  14.2%
21. Cc1ccc(-c2nn(-c3cccc(F)c3)cc2CNCc2cccnc2)o1  12.8%
22. Cc1ccc(SCC(=O)NC(=O)NC(C)C)c(C)c1  11.6%
23. COc1ccc(Nc2nnc(SCC(=O)/C=C3/N(C)c4ccccc4C3(C)C)s2)cc1  10.8%
24. CCOC(=O)c1cnc2ccc(OCC)cc2c1NCc1cccnc1  10.7%
25. CCCCNC(=O)COC(=O)c1ccc(F)cc1Cl  10.1%
26. CCCCn1nnc(NC(=O)c2ccc(-c3ccccc3[N+](=O)[O-])o2)n1  9.1%
27. Brc1ccc2ncc(Br)cc2c1  9.05%
28. Cc1ccc(-c2nn(-c3cccc(F)c3)cc2CNCCc2ccncc2)o1  8.28%
29. O=c1c2cn[nH]c2[nH]c(=S)n1-c1cccc2ccccc12  8.18%
30. O=C(COc1ccc(OCc2ccccc2)cc1)NN=C1CCCC1  7.98%
31. CCCNC(=O)COC(=O)c1cc(SC)ccc1Cl  7.67%
32. COc1ccc(OC)c2c1C(=O)c1ccccc1C2=O  6.76%
33. O=C(CSc1n[nH]c(-c2cccs2)n1)NCc1ccc2c(c1)OCO2  6.67%
34. COC(=O)c1ccccc1NC(=O)CSc1nnc(-c2ccc(C)cc2)o1  6.5%
35. Cc1ccc(-c2nnc(-c3ccc(NC(=O)c4ccco4)cc3)o2)cc1  6.39%
36. Clc1cc(Cl)cc(Nc2ncn[nH]2)c1  5.96%
37. O=C(OCc1nnc(-c2ccccc2)o1)c1ccco1  5.59%
38. CC(/C=C/c1ccccc1)=N\Nc1nc(-c2ccccc2)cs1  5.57%
39. O=c1[nH]c(SCc2nc3ccccc3n2Cc2ccccc2)nc2ccccc12  5.31%
40. COc1ccc(NC2=NCC(C)S2)cc1 (stereo not drawn)  5.03%
41. Cc1ccc(CN2CCc3c(OCC(=O)Nc4cc(C)ccc4C)cccc3C2=O)cc1  4.57%
42. C=CCNC(=O)c1onc(CSc2cc(C)cc(C)c2)c1C(=O)NCC=C  4.46%
43. COc1ccccc1OCC#CCN1CCCCCC1  4.4%
44. CNC(=O)COC(=O)c1cc(F)c(F)cc1Cl  4.23%
45. Cc1nn(C(=O)c2c(-c3ccccc3)noc2C)c(C)c1N=Nc1cc(C(F)(F)F)cc(C(F)(F)F)c1  4.12%
46. O=C(Nc1cccc(NC(=O)c2cccs2)c1)c1ccc2c(c1)OCCO2  4%
47. CC(C)NC(=O)COC(=O)c1cc(Br)ccc1Cl  4%
48. CC(=O)c1cccc(CN2CCC(CO)(CCCc3ccccc3)CC2)c1  3.9%
49. CC(C)Cc1nnc(NS(=O)(=O)Cc2ccccc2)s1  3.7%
50. CCOC(=O)CN(Cc1sccc1C)C(=O)Nc1ccc(OCC)cc1  3.69%
51. Cc1ccccc1-n1c(C)nc2ccccc2c1=O  2.88%
52. NS(=O)(=O)c1ccc(NC(=O)c2c(Cl)cccc2Cl)cc1  2.71%
53. Cc1cccc(N=Cc2c(O)cc(C)oc2=O)c1  2.51%
54. O=c1c2ccccc2nc(-c2ccccc2)n1-c1ccccc1  2.18%
55. CCc1ccccc1NC(=O)c1ccc(Cn2cc([N+](=O)[O-])cn2)cc1  2.06%
56. O=C1CC(c2cccc(F)c2)c2c(c3ccccc3[nH]c2=O)O1 (stereo not drawn)  1.98%
57. CCCCCC(=O)N/N=C(\C)c1ccccn1  1.4%
58. COc1cc(C(=O)c2nccc3cc(OC)c(OC)cc23)c([N+](=O)[O-])cc1OC  1.27%
59. COc1ccc2nc(SCC(=O)NCCc3ccccc3)[nH]c2c1  0.98%
60. COc1ccc(Cl)cc1-c1n[nH]c(=S)n1C1CCCCC1  0.84%
61. Nc1ccc(Oc2cccc(Oc3ccc(N)cc3)c2)cc1  0.76%
62. CSCCC(NC(=O)c1ccc(C(C)(C)C)cc1)C(=O)O (stereo not drawn)  0.53%
63. Nc1ccc(O)c2c1C(=O)c1ccccc1C2=O  0.25%
64. CCCCNC(=O)COC(=O)c1ccc(Cl)c(S(N)(=O)=O)c1  -0.33%
65. Cc1onc(-c2ccccc2)c1C(=O)N/N=C/c1cc(Br)c(Br)o1  -1.13%
66. CCOC(=O)CN1C(=O)C(CC)Oc2ccccc21 (stereo not drawn)  -1.23%
67. CC(C)Sc1nnc([C@@H](N)Cc2ccccc2)o1  -1.26%
68. O=C(NNC1=NCCC1)c1cccc(S(=O)(=O)N2CCCC2)c1  -1.54%
69. O=C(COc1ccc(Cl)cc1)Nc1ccccc1N1CCOCC1  -1.58%
70. CC1=C(C#N)C(NC(=O)C(C)(C)C)(C(F)(F)F)C(=O)N1 (stereo not drawn)  -1.62%
71. Cc1ccc(NC(C)c2cc(Cl)ccc2O)cc1 (stereo not drawn)  -1.72%
72. CC1=CC(C)(C)Nc2ccc(OC(=O)c3cccnc3)cc21  -2%
73. CCCOc1ccc2c(C)c(CC(=O)OC)c(=O)oc2c1  -2.3%
74. CCOc1ccc(N2CC(=O)N(c3ccc(OCC)cc3)CC2=O)cc1  -2.5%
75. COc1ccccc1C1C([N+](=O)[O-])=C(N)Oc2c1c(=O)oc1ccccc21 (stereo not drawn)  -2.62%
76. CCOc1ccc(N2C(=O)CNC2=S)cc1  -2.82%
77. CC1CC(C)(C)NC(C)c2ccccc21 (stereo not drawn)  -2.84%
78. Nc1ccc(Br)cc1C(=O)O  -3.82%
79. CCCCCC/C(=N/O)c1ccccn1  -3.95%
80. CSc1nc(N(C)NC(=O)c2ccccc2)c2ccccc2n1  -4.21%
81. CC1CCCCN1S(=O)(=O)c1ccc(S(=O)(=O)N2CCN(c3ccccc3)CC2)cc1 (stereo not drawn)  -4.53%
82. COC(=O)CC1COc2ccccc2N1C(=O)c1ccc(OC)cc1 (stereo not drawn)  -4.78%
83. O=C(c1ccco1)N1CCN(S(=O)(=O)c2ccc(C3CCCCC3)cc2)CC1  -4.85%
84. Cc1cc(C)cc(Oc2ccc(N)cc2)c1  -4.94%
85. COC(=O)c1ccc(OC(=O)c2ccco2)cc1  -4.94%
86. Cc1ccc(S(=O)(=O)N2CCCC(C(=O)N(Cc3cccs3)C3CC3)C2)cc1 (stereo not drawn)  -4.95%
87. N#C/C(=C(/O)c1cccs1)c1nnc2n1CCCCC2  -5.04%
88. CCOC(=O)Nc1c(C)n(C)n(-c2ccccc2)c1=O  -5.08%
89. CSc1nc(N(C)NC(=O)c2ccc(F)cc2)c2ccccc2n1  -5.17%
90. Nc1nn(-c2cccc(F)n2)cc1-c1ccccc1  -5.22%
91. CCCC1(CCC)C(=O)NC(=NCc2ccccc2)NC1=O  -6.66%
92. CSc1ccc(/C=C(/Sc2nnc(-c3ccccc3)o2)C(=O)O)cc1  -6.84%
93. CCCCOc1cccc(C(=O)O)c1  -6.88%
94. CCOC(=O)N1c2ccccc2C=CC1OCC (stereo not drawn)  -8.15%
95. COC(=O)CNC(=O)C1CCN(c2nc(C)cc(C)n2)CC1  -8.28%
96. CC(Nc1ccc(Cl)cc1)c1cc(Cl)ccc1O (stereo not drawn)  -8.64%
97. Fc1ccc(CSc2nncn2NCc2ccccc2)cc1  -8.84%
98. CCSc1nnc(NC(=O)C2Cc3ccccc3CN2C(=O)c2ccco2)s1 (stereo not drawn)  -9.18%
99. CC1CC(C)(C)NCc2ccccc21 (stereo not drawn)  -9.91%
100. O=C(NCc1ccccc1)[C@]1(C(F)(F)F)C[C@H](CCc2ccccc2)CCCO1  -10.1%
101. CC1=CC(C)(C)Nc2ccc(OC(=O)CN3C(=O)c4ccccc4C3=O)cc21  -11.5%
102. CCOC(=O)N1CCN(S(=O)(=O)c2ccc3c(c2)CCN3C(=O)CC)CC1  -14.9%
103. C=CCCCCCCCC(=O)OC  -15.6%
